Test results reported in PubChem BioAssay (Tox21).
Results filed as inconclusive are left out. Active and inactive are the calls of the source. Unless noted, calls come from the whole dose curve; as a rule, active = well fitted curve in the direction sought with a large enough effect in the repeat runs; inconclusive = weak or mixed curves; inactive = no such curve, though single readings can be large; an effect the other way counts as inactive or inconclusive.

Tests used:
[1] = qHTS assay to identify aromatase inhibitors - cell viability counter screen (AID 743084);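 note: cells stimulated with testosterone during compound exposure; nearly all actives have a fitted effect of over 55% in size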; note: potency is the fitted concentration of half-maximal effect
[2] = target: Aryl hydrocarbon receptor (Homo sapiens) (UniProt P35869); assay: qHTS assay to identify small molecule that activate the aryl hydrocarbon receptor (AhR) signaling pathway (AID 743085);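 note: HG2L7.5c1 human HepG2 liver cells with stably integrated DRE-driven firefly reporter; series mostly up to about 70 µM; nearly all actives have a fitted effect of over 15% in size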
Sequence of Aryl hydrocarbon receptor (Homo sapiens) (P35869 whole entry, looked up): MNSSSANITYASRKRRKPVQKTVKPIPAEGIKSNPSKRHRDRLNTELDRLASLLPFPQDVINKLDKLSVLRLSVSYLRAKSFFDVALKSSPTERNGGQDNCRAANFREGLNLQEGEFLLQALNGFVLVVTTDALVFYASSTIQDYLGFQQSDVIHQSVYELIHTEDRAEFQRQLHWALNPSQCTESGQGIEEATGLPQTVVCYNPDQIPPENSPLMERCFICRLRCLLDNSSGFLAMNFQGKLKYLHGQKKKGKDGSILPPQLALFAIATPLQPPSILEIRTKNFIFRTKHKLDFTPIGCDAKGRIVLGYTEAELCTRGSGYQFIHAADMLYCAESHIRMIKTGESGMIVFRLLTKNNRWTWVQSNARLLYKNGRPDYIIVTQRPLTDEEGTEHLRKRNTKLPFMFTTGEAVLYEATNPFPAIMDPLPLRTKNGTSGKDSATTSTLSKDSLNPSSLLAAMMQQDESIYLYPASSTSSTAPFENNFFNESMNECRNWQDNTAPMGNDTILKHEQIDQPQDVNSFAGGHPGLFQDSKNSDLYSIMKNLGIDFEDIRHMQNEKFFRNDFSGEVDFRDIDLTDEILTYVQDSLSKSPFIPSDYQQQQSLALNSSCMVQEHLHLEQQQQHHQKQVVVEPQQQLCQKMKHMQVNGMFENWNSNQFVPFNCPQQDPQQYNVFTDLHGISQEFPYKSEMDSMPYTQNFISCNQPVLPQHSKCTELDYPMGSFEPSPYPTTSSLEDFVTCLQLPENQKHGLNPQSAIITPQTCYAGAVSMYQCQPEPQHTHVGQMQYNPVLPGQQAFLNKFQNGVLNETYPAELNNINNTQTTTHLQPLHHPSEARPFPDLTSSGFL
Procedure, shortened: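 Cell line HG2L7.5c1 (human hepatoma, 20× DRE-luc). Plated, 5 h 37C, compound/DMSO added, 24 h 37C. CellTiter-Fluor 30 min 37C → fluorescence; then ONE-Glo 30 min RT → luminescence.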

[3] = qHTS assay to identify small molecule that activate the aryl hydrocarbon receptor (AhR) signaling pathway - cell viability counter screen (AID 743086); note: nearly all actives have a fitted effect of over 45% in size; note: potency is the fitted concentration of half-maximal effect
Procedure, shortened: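 HepG2-AhR-luc (HG2L7.5c1) cells, 4000/well, were preincubated 5 h at 37C, exposed to compound in qHTS format for 24 hr at 37C, then given CellTiter-Fluor for 30 min; viability was read as fluorescence in the reporter wells.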

[4] = qHTS assay to identify small molecule antagonists of the peroxisome proliferator-activated receptor gamma (PPARg) signaling pathway - cell viability counter screen (AID 743194); note: nearly all actives have a fitted effect of over 55% in size; note: potency is the fitted concentration of half-maximal effect
Procedure, shortened: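 PPARg-UAS-bla HEK293H cells were plated, rested 5 h at 37 C, then treated with compounds plus rosiglitazone (50 nM final) for 17 h at 37 C; viability was then read by CellTiter-Glo luminescence after 30 min at room temperature.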

[5] = qHTS assay for small molecule agonists of the antioxidant response element (ARE) signaling pathway - cell viability counter screen (AID 743203; calls by dose curve; note: nearly all actives have a fitted effect of over 55% in size; note: potency is the fitted concentration of half-maximal effect)
Procedure, shortened: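 Viability counter screen: stably transfected ARE-bla HepG2 line, 16 hrs compound exposure at 37C/5% CO2, ATP-based CellTiter-Glo luminescence measured in the reporter wells.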

[6] = qHTS assay for small molecule activators of the heat shock response signaling pathway - cell viability counter screen (AID 743209); note: nearly all actives have a fitted effect of over 50% in size; note: potency is the fitted concentration of half-maximal effect
Procedure, shortened: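 Viability of HSE-bla HeLa cells is measured with CellTiter-Glo in the wells already used for the reporter read. Compound exposure lasts 5 h at 37 C, and luminescence is read after 30 min at room temperature.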

[7] = qHTS assay to identify small molecule agonists of the peroxisome proliferator-activated receptor delta (PPARd) signaling pathway - cell viability counter screen (AID 743211); note: potency is the fitted concentration of half-maximal effect; nearly all actives have a fitted effect of over 55% in size
Procedure, shortened: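 HEK293H PPARd-bla, 3000 cells/well; 5 h preincubation 37C/5% CO2; cpd in DMSO, 17 h 37C; B/G FRET substrate 2 h RT; CellTiter-Glo 30 min RT, luminescence.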

[8] = target: Peroxisome proliferator-activated receptor delta (Homo sapiens) (UniProt Q03181); assay: qHTS assay to identify small molecule agonists of the peroxisome proliferator-activated receptor delta (PPARd) signaling pathway (AID 743212; calls by dose curve)
Sequence of Peroxisome proliferator-activated receptor delta (Homo sapiens) (Q03181 whole entry, looked up): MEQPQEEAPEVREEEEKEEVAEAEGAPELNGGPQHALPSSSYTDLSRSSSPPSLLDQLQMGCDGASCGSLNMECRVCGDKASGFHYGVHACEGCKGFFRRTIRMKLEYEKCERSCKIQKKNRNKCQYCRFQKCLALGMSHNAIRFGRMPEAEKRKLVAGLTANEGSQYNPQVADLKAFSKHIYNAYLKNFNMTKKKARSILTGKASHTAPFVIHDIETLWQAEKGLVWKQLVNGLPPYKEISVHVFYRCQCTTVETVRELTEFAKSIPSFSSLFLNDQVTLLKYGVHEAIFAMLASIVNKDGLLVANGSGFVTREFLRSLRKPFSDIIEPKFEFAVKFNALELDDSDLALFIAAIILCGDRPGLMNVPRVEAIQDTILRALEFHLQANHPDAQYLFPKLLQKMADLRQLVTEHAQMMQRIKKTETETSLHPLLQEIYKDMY
Procedure, shortened: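 Beta-lactamase reporter read by fluorescence (LiveBLAzer B/G FRET, 2 h, room temperature). Test agents, in DMSO, incubated at 37 C with PPARd-bla HEK293H cells.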

[9] = qHTS assay to identify small molecule antagonists of the peroxisome proliferator-activated receptor delta (PPARd) signaling pathway - cell viability counter screen (AID 743213); note: nearly all actives have a fitted effect of over 50% in size; note: potency is the fitted concentration of half-maximal effect
Procedure, shortened: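 In this counter screen, HEK293H cells carrying a UAS-beta-lactamase reporter are co-treated with test compounds and 300 nM L165041 (final) for 17 h at 37 C; cell viability is quantified by CellTiter-Glo luminescence.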

[10] = target: Bile acid receptor (Homo sapiens) (UniProt Q96RI1); assay: qHTS assay to identify small molecule antagonists of the farnesoid-X-receptor (FXR) signaling pathway (AID 743217; active = well fitted inhibition curve with a large enough effect in the signal ratio in the repeat runs, not every such curve was filed as active; the % refers to the signal ratio; note: potency is the fitted concentration of half-maximal effect)
Sequence of Bile acid receptor (Homo sapiens) (Q96RI1 whole entry, looked up): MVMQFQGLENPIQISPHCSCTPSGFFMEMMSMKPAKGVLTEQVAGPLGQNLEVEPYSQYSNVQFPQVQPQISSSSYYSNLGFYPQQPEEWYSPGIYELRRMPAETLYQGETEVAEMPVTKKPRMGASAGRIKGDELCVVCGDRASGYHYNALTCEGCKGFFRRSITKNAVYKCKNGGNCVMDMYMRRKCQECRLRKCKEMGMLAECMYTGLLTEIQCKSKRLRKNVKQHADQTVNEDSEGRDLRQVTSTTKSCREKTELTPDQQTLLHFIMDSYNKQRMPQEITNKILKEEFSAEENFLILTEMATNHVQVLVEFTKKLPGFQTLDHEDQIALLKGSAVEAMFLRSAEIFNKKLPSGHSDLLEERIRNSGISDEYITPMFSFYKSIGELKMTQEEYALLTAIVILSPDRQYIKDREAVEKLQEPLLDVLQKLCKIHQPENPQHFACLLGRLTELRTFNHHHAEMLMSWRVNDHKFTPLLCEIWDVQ
Procedure, shortened: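 Screen of the Tox21 10K library in quantitative HTS format using FXR-UAS-bla HEK 293T reporter cells. Agonist chenodeoxycholic acid, 50 uM final, added with compounds; 16 h incubation at 37 °C; beta-lactamase FRET fluorescence measured.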

[11] = target: Peroxisome proliferator-activated receptor gamma (Homo sapiens) (UniProt P37231); assay: qHTS assay to identify small molecule agonists of the peroxisome proliferator-activated receptor gamma (PPARg) signaling pathway (AID 743094; active = well fitted activation curve with a large enough effect in the signal ratio in the repeat runs, not every such curve was filed as active; the % refers to the signal ratio; note: potency is the fitted concentration of half-maximal effect)
Sequence of Peroxisome proliferator-activated receptor gamma (Homo sapiens) (P37231 whole entry, looked up): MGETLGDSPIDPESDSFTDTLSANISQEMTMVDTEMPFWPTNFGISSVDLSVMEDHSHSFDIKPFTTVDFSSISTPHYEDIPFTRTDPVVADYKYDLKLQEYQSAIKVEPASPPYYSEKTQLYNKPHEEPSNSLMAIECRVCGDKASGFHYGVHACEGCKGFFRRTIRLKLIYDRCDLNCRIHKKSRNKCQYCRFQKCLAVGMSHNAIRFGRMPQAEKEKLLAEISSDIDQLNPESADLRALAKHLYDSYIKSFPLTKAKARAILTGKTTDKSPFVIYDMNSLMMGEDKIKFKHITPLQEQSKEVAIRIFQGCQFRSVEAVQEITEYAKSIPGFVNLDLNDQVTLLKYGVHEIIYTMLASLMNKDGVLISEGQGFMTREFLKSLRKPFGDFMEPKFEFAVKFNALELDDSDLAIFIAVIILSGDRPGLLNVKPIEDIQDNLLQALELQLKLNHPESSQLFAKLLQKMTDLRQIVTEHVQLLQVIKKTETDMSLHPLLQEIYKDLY
Procedure, shortened: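 Reporter activation was scored by fluorescence of cleaved LiveBLAzer B/G substrate (1 h, room temperature) in PPARg-bla HEK293H cells previously treated 17 h at 37C with DMSO-dissolved compounds.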

[12] = qHTS assay to identify small molecule agonists of the farnesoid-X-receptor (FXR) signaling pathway - cell viability counter screen (AID 743218); note: nearly all actives have a fitted effect of over 45% in size; note: potency is the fitted concentration of half-maximal effect
Procedure, shortened: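 Viability of FXR-bla HEK 293T cells is measured by ATP-based CellTiter-Glo luminescence following 16 h compound treatment at 37 C and a prior 2 h room-temperature beta-lactamase substrate step.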

[13] = qHTS assay to identify small molecule antagonists of the farnesoid-X-receptor (FXR) signaling pathway - cell viability counter screen (AID 743221; active = well fitted cell-killing curve with a large enough effect in the repeat runs, not every such curve was filed as active; note: nearly all actives have a fitted effect of over 50% in size; note: potency is the fitted concentration of half-maximal effect)
Procedure, shortened: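 Luminescence from CellTiter-Glo measures cytotoxicity in GeneBLAzer FXR-UAS-bla HEK 293T cells. Cells were exposed to compounds with 50 uM chenodeoxycholic acid (final) for 16 h at 37 C, in wells also used for the reporter readout.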

[14] = qHTS assay for small molecule activators of the heat shock response signaling pathway (AID 743210; active = well fitted activation curve with a large enough effect in the signal ratio in the repeat runs, with a control signal flat, not every such curve was filed as active; the % refers to the signal ratio; note: series mostly up to about 63 µM)
Procedure, shortened: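 Heat shock element–beta-lactamase HeLa reporter cells; qHTS with compounds for 5 h at 37 C; detection by FRET substrate fluorescence after 2.5 h at RT.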

[15] = target: Bile acid receptor (Homo sapiens) (UniProt Q96RI1); assay: qHTS assay to identify small molecule agonists of the farnesoid-X-receptor (FXR) signaling pathway (AID 743220; active = well fitted activation curve with a large enough effect in the signal ratio in the repeat runs, not every such curve was filed as active; the % refers to the signal ratio)
Procedure, shortened: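 FXR-UAS-bla HEK 293T cells carrying a UAS-driven beta-lactamase reporter were plated for 5 h at 37C/5% CO2, then exposed to DMSO-dissolved Tox21 10K compounds for 16 h at 37C. A LiveBLAzer B/G FRET substrate was loaded for 2 h at room temperature before fluorescence reading.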

[16] = target: Peroxisome proliferator-activated receptor delta (Homo sapiens) (UniProt Q03181); assay: qHTS assay to identify small molecule antagonists of the peroxisome proliferator-activated receptor delta (PPARd) signaling pathway (AID 743215; active = well fitted inhibition curve with a large enough effect in the signal ratio in the repeat runs, not every such curve was filed as active; the % refers to the signal ratio;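 note: cells stimulated with agonist L165041 at 300 nM final during compound exposure; potency is the fitted concentration of half-maximal effect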)
Procedure, shortened: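 Plated HEK293H PPARd-bla cells rested 5 h at 37 C and 5% CO2. Compound, then agonist L165041 at 300 nM final, was added; 17 h at 37 C followed. Substrate loading, 2 h room temperature, fluorescence measured.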

[17] = target: Peroxisome proliferator-activated receptor gamma (Homo sapiens) (UniProt P37231); assay: qHTS assay to identify small molecule antagonists of the peroxisome proliferator-activated receptor gamma (PPARg) signaling pathway (AID 743191; calls by dose curve; note: series mostly up to about 63 µM; nearly all actives have a fitted effect of over 30% in size)
Procedure, shortened: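 GeneBLAzer PPARg UAS-bla HEK293H cells carrying a UAS-driven beta-lactamase reporter were plated at 3000 cells/well, preincubated 5 h at 37C, then given compound for 17 h at 37C; LiveBLAzer B/G FRET substrate was read after 1 h at room temperature.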

[18] = qHTS assay for small molecule agonists of the antioxidant response element (ARE) signaling pathway (AID 743202; active = well fitted activation curve with a large enough effect in the signal ratio in the repeat runs, not every such curve was filed as active; the % refers to the signal ratio)
Procedure, shortened: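 Following a 16 h, 37 C exposure of reporter HepG2 cells (ARE-driven beta-lactamase, 2,000 cells/well) to compounds, FRET substrate was applied for 2 h at room temperature and fluorescence intensity recorded.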

[19] = target: Vitamin D3 receptor (Homo sapiens) (UniProt P11473); assay: qHTS assay to identify small molecule antagonists of the vitamin D receptor (VDR) signaling pathway (AID 743223; active = well fitted inhibition curve with a large enough effect in the signal ratio in the repeat runs, not every such curve was filed as active; the % refers to the signal ratio; note: potency is the fitted concentration of half-maximal effect)
Sequence of Vitamin D3 receptor (Homo sapiens) (P11473 whole entry, looked up): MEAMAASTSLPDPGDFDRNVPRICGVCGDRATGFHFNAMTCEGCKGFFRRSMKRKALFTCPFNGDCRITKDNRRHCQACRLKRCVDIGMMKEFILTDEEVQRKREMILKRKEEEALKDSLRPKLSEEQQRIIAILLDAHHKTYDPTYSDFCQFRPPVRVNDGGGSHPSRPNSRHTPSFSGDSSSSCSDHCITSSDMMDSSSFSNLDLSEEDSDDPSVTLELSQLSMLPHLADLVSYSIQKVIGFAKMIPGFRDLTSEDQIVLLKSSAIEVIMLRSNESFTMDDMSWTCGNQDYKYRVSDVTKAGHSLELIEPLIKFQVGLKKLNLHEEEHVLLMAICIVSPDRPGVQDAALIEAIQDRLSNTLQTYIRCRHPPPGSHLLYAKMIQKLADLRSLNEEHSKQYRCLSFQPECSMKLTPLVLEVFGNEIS
Procedure, shortened: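 Antagonist mode uses 1alpha,25-dihydroxyvitamin D3 at 3 nM final as stimulus. VDR-bla cells receive compounds in DMSO, incubate 16 h at 37C, then a beta-lactamase FRET substrate for 2 h at room temperature before fluorescence measurement.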

[20] = target: Vitamin D3 receptor (Homo sapiens) (UniProt P11473); assay: qHTS assay to identify small molecule agonists of the vitamin D receptor (VDR) signaling pathway (AID 743222; calls by dose curve)
Procedure, shortened: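 Fluorescence from cleaved LiveBLAzer B/G FRET substrate served as readout. VDR-bla cells had been treated 16 h at 37C with test compounds in DMSO, following a 4 h settling period, and substrate was loaded for 2 h at RT.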

Measured: Potency

C=C[C@](C)(O)CC[C@@H]1[C@@]2(C)CCCC(C)(C)[C@@H]2CC[C@@]1(C)O
inactive: [2] | [3] | [8]
active: [1] 61.1 µM | [4] 49 µM | [5] 77 µM | [6] 43.6 µM | [7] 54.9 µM | [9] 34.7 µM | [10] 49 µM

CC(O)C#CC(C)O (stereo not given)
active: [1] 30.3 µM | [11] 54.4 µM | [6] 21.7 µM
inactive: [2] | [3] | [8] | [12] | [13]

C=CC(=O)OCC(O)COc1ccccc1 (stereo not given)
inactive: [2] | [3] | [8]
active: [1] 61.1 µM | [6] 4.9 µM | [12] 34.7 µM

COCC(=O)O[C@]1(CCN(C)CCCc2nc3ccccc3[nH]2)CCc2cc(F)ccc2[C@@H]1C(C)C
inactive: [2] | [6] | [14] | [15]
active: [1] 26.6 µM | [3] 9.44 µM | [5] 23.7 µM | [12] 11.9 µM

C=CC(=O)OCCOCC(CC)(COCCOC(=O)C=C)COCCOC(=O)C=C
inactive: [2] | [5]
active: [1] 2.84 µM | [3] 71.4 µM | [6] 18.1 µM | [9] 36.1 µM | [12] 51 µM

O[C@@H](c1cc(C(F)(F)F)nc2c(C(F)(F)F)cccc12)[C@H]1CCCCN1
active: [1] 26.6 µM | [3] 29.8 µM | [5] 29.8 µM | [7] 10.6 µM | [16] 13.3 µM | [12] 13.3 µM | [13] 26.6 µM
inactive: [2] | [6] | [15]

O=C(O)Cc1ccc(OCCNC[C@H](O)c2ccccc2)cc1
not listed: [3] | [7] | [8] | [14] | [16] | [20]
inactive: all other assays above

CC(C)(C)CC(C)(C)c1ccccc1O
active: [1] 48.8 µM | [5] 61.4 µM | [6] 55.2 µM | [7] 43.9 µM | [9] 39.1 µM | [13] 43.9 µM | [19] 43.9 µM
inactive: [2] | [3] | [8] | [20]

COc1ccc2sc(C(=O)Nc3nnn[nH]3)c(OC(C)C)c2c1
inactive: [1] | [2] | [5] | [14] | [9] | [12] | [15] | [13]
active: [11] 5.47 µM

CC(C)(C)C1=CC(=O)C=C(C(C)(C)C)C1=O
active: [1] 34.4 µM | [5] 54.5 µM | [6] 43.7 µM
inactive: [2] | [3] | [9] | [20] | [19]

CN(C)CCCN1c2ccccc2Sc2ccc(C(F)(F)F)cc21
active: [3] 23.7 µM | [5] 29.8 µM | [12] 11.9 µM
inactive: [1] | [2] | [6] | [14] | [15] | [20]
